# The campaign covered roughly 5,500 compounds. About 2,000 (36%) were called active. Not shown: some 18% with an inconclusive outcome. The list shows a part of the results. Values without a mark were called inactive. Cut-off read from the data, not from the text of the source: active = normalized growth mostly below about 0.91 (no sharp cut-off); inconclusive = no clear call, values can overlap the other calls; inactive = mostly above about 0.92.
# Assay: chemical genetic growth profiling, strain panel (AID 1159580);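 note: tested at 20 µM; growth read once vehicle control cultures reached saturation at 30 °C; 1 = growth at the plate median or of vehicle wells; lower values mean less growth of the strain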
# Details: growth OD
compound,measurement,setting,value
Cc1cc(CC(=O)O)n(C)c1C(=O)c1ccc(Cl)cc1,normalized growth,"S. cerevisiae deletion strains, locus YJR075W, strain HOC1, active compounds read low",1
same,normalized growth,"S. cerevisiae deletion strains, locus YKL009W, strain mrt4, active compounds read low",0.962
same,normalized growth,"S. cerevisiae deletion strains, locus YKL068W, active compounds read low",1
same,normalized growth,"S. cerevisiae deletion strains, locus YKL085W, strain MDH1 (second series), active compounds read low",0.994
same,normalized growth,"S. cerevisiae deletion strains, locus YKL085W, strain MDH1, active compounds read low",0.994
same,normalized growth,"S. cerevisiae deletion strains, locus YKL160W, strain elf1, active compounds read low",1.05
same,normalized growth,"S. cerevisiae deletion strains, locus YKL190W, strain CNB1, active compounds read low",1.01
same,normalized growth,"S. cerevisiae deletion strains, locus YKR001C, strain vps1, active compounds read low",1.03
same,normalized growth,"S. cerevisiae deletion strains, locus YKR026C, strain gcn3, active compounds read low",1.03
same,normalized growth,"S. cerevisiae deletion strains, locus YKR091W, strain srl3, active compounds read low",1.02
same,normalized growth,"S. cerevisiae deletion strains, locus YLL001W, strain dnm1, active compounds read low",1
same,normalized growth,"S. cerevisiae deletion strains, locus YLL026W, active compounds read low",1.05
same,normalized growth,"S. cerevisiae deletion strains, locus YLL041C, strain sdh2, active compounds read low",1.02
same,normalized growth,"S. cerevisiae deletion strains, locus YLR027C, strain aat2, active compounds read low",1.03
same,normalized growth,"S. cerevisiae deletion strains, locus YLR039C, strain RIC1, active compounds read low",1
same,normalized growth,"S. cerevisiae deletion strains, locus YLR058C, strain SHM2, active compounds read low",0.996
same,normalized growth,"S. cerevisiae deletion strains, locus YLR102C, strain apc9, active compounds read low",1.01
same,normalized growth,"S. cerevisiae deletion strains, locus YLR113W, strain HOG1, active compounds read low",1.01
same,normalized growth,"S. cerevisiae deletion strains, locus YLR221C, strain rsa3, active compounds read low",1.01
same,normalized growth,"S. cerevisiae deletion strains, locus YLR258W, strain gsy2, active compounds read low",1.04
same,normalized growth,"S. cerevisiae deletion strains, locus YLR262C, strain YPT6 (second series), active compounds read low",1.01
same,normalized growth,"S. cerevisiae deletion strains, locus YLR262C, strain YPT6, active compounds read low",1.01
same,normalized growth,"S. cerevisiae deletion strains, locus YLR268W, strain sec22, active compounds read low",0.997
same,normalized growth,"S. cerevisiae deletion strains, locus YLR320W, strain mms22, active compounds read low",0.994
same,normalized growth,"S. cerevisiae deletion strains, locus YLR330W, strain CHS5, active compounds read low",0.992
same,normalized growth,"S. cerevisiae deletion strains, locus YLR342W, strain FKS1 (second series), active compounds read low",0.937
same,normalized growth,"S. cerevisiae deletion strains, locus YLR342W, strain FKS1, active compounds read low",1.01
same,normalized growth,"S. cerevisiae deletion strains, locus YLR357W, strain rsc2, active compounds read low",0.995
same,normalized growth,"S. cerevisiae deletion strains, locus YLR370C, strain arc18, active compounds read low",1.04
same,normalized growth,"S. cerevisiae deletion strains, locus YLR371W, strain rom2, active compounds read low",1.02
same,normalized growth,"S. cerevisiae deletion strains, locus YLR384C, strain iki3, active compounds read low",1.04
same,normalized growth,"S. cerevisiae deletion strains, locus YLR418C, strain cdc73, active compounds read low",0.99
same,normalized growth,"S. cerevisiae deletion strains, locus YML016C, strain PPZ1, active compounds read low",0.994
same,normalized growth,"S. cerevisiae deletion strains, locus YML032C, strain rad52, active compounds read low",1.02
same,normalized growth,"S. cerevisiae deletion strains, locus YML120C, strain ndi1, active compounds read low",1.02
same,normalized growth,"S. cerevisiae deletion strains, locus YML124C, strain tub3, active compounds read low",1.01
same,normalized growth,"S. cerevisiae deletion strains, locus YMR058W, strain fet3, active compounds read low",1.03
same,normalized growth,"S. cerevisiae deletion strains, locus YMR078C, strain ctf18, active compounds read low",1.01
same,normalized growth,"S. cerevisiae deletion strains, locus YMR125W, strain sto1, active compounds read low",1.03
same,normalized growth,"S. cerevisiae deletion strains, locus YMR129W, active compounds read low",1.02
same,normalized growth,"S. cerevisiae deletion strains, locus YMR205C, strain PFK2, active compounds read low",1.02
same,normalized growth,"S. cerevisiae deletion strains, locus YMR223W, strain ubp8, active compounds read low",0.994
same,normalized growth,"S. cerevisiae deletion strains, locus YMR231W, strain pep5, active compounds read low",1.03
same,normalized growth,"S. cerevisiae deletion strains, locus YMR263W, strain SAP30, active compounds read low",0.993
same,normalized growth,"S. cerevisiae deletion strains, locus YMR307W, strain GAS1, active compounds read low",0.947
same,normalized growth,"S. cerevisiae deletion strains, locus YNL067W, strain RPL9B, active compounds read low",0.997
same,normalized growth,"S. cerevisiae deletion strains, locus YNL071W, strain lat1, active compounds read low",1.02
same,normalized growth,"S. cerevisiae deletion strains, locus YNL128W, strain TEP1, active compounds read low",1.01
same,normalized growth,"S. cerevisiae deletion strains, locus YNL153C, strain GIM3, active compounds read low",0.991
same,normalized growth,"S. cerevisiae deletion strains, locus YNL183C, strain NPR1, active compounds read low",0.963
same,normalized growth,"S. cerevisiae deletion strains, locus YNL209W, strain ssb2, active compounds read low",1.05
same,normalized growth,"S. cerevisiae deletion strains, locus YNL233W, strain BNI4, active compounds read low",0.993
same,normalized growth,"S. cerevisiae deletion strains, locus YNL248C, strain rpa49, active compounds read low",1.02
same,normalized growth,"S. cerevisiae deletion strains, locus YNL250W, strain rad50, active compounds read low",1.01
same,normalized growth,"S. cerevisiae deletion strains, locus YNL271C, strain bni1, active compounds read low",1.01
same,normalized growth,"S. cerevisiae deletion strains, locus YNL298W, strain CLA4, active compounds read low",0.998
same,normalized growth,"S. cerevisiae deletion strains, locus YNL307C, strain MCK1, active compounds read low",0.901 (active)
same,normalized growth,"S. cerevisiae deletion strains, locus YNL322C, strain KRE1 (second series), active compounds read low",1.02
same,normalized growth,"S. cerevisiae deletion strains, locus YNL322C, strain KRE1, active compounds read low",1.01
same,normalized growth,"S. cerevisiae deletion strains, locus YNR049C, strain mso1, active compounds read low",1.02
same,normalized growth,"S. cerevisiae deletion strains, locus YNR052C, strain pop2, active compounds read low",1.01
same,normalized growth,"S. cerevisiae deletion strains, locus YOL006C, strain TOP1, active compounds read low",0.895
same,normalized growth,"S. cerevisiae deletion strains, locus YOL012C, strain htz1",1.55
same,normalized growth,"S. cerevisiae deletion strains, locus YOL147C, strain pex11, active compounds read low",1.02
same,normalized growth,"S. cerevisiae deletion strains, locus YOR001W, strain rrp6, active compounds read low",1.01
same,normalized growth,"S. cerevisiae deletion strains, locus YOR061W, strain CKA2, active compounds read low",1.01
same,normalized growth,"S. cerevisiae deletion strains, locus YOR069W, strain VPS5, active compounds read low",1
same,normalized growth,"S. cerevisiae deletion strains, locus YOR070C, strain gyp1, active compounds read low",1.02
same,normalized growth,"S. cerevisiae deletion strains, locus YOR080W, strain dia2, active compounds read low",1.03
same,normalized growth,"S. cerevisiae deletion strains, locus YOR083W, strain WHI5, active compounds read low",1.04
same,normalized growth,"S. cerevisiae deletion strains, locus YOR106W, strain vam3, active compounds read low",1.05
same,normalized growth,"S. cerevisiae deletion strains, locus YOR136W, strain idh2, active compounds read low",1.02
same,normalized growth,"S. cerevisiae deletion strains, locus YOR144C, strain elg1, active compounds read low",1.01
same,normalized growth,"S. cerevisiae deletion strains, locus YOR184W, strain ser1, active compounds read low",0.983
same,normalized growth,"S. cerevisiae deletion strains, locus YOR231W, strain MKK1, active compounds read low",1.01
same,normalized growth,"S. cerevisiae deletion strains, locus YOR265W, strain rbl2, active compounds read low",1.05
same,normalized growth,"S. cerevisiae deletion strains, locus YOR270C, strain vph1, active compounds read low",1.05
same,normalized growth,"S. cerevisiae deletion strains, locus YOR290C, strain snf2, active compounds read low",1.06
same,normalized growth,"S. cerevisiae deletion strains, locus YOR316C, strain cot1, active compounds read low",1.01
same,normalized growth,"S. cerevisiae deletion strains, locus YPL051W, strain arl3, active compounds read low",1.04
same,normalized growth,"S. cerevisiae deletion strains, locus YPL055C, strain LGE1, active compounds read low",1
same,normalized growth,"S. cerevisiae deletion strains, locus YPL078C, strain atp4, active compounds read low",1.04
same,normalized growth,"S. cerevisiae deletion strains, locus YPL106C, strain sse1, active compounds read low",1.04
same,normalized growth,"S. cerevisiae deletion strains, locus YPL240C, strain hsp82, active compounds read low",1.03
same,normalized growth,"S. cerevisiae deletion strains, locus YPL241C, strain CIN2, active compounds read low",0.996
same,normalized growth,"S. cerevisiae deletion strains, locus YPL256C, strain CLN2, active compounds read low",1.02
same,normalized growth,"S. cerevisiae deletion strains, locus YPR119W, strain clb2, active compounds read low",1.01
same,normalized growth,"S. cerevisiae deletion strains, locus YPR141C, strain kar3, active compounds read low",1.01
same,normalized growth,"S. cerevisiae deletion strains, locus YPR163C, strain tif3, active compounds read low",1.01
same,normalized growth,"S. cerevisiae deletion strains, locus YPR167C, strain met16, active compounds read low",1
same,normalized growth,"S. cerevisiae deletion strains, strain wtn01, active compounds read low",1.01
same,normalized growth,"S. cerevisiae strains, strain wild type, active compounds read low",1.01
